Reference: PubChem BioAssay AID1159580 (chemical genetic matrix, 2015)
In all, about 5,500 compounds went through this assay and about 2,000 (36%) were called active. Not shown: some 18% with an inconclusive outcome. Rule as the data show it: active = normalized growth mostly below about 0.91 (no sharp cut-off); inconclusive = no clear call, values can overlap the other calls; inactive = mostly above about 0.92. The list shows a part of the results.

Test: chemical genetic growth profiling, strain panel (AID 1159580);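 also: tested at 20 µM; growth read once vehicle control cultures reached saturation at 30 °C; 1 = growth at the plate median or of vehicle wells; lower values mean less growth of the strain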
Conditions: S. cerevisiae deletion strains, growth OD
[1] = locus YAL013W, strain DEP1, active compounds read low
[2] = locus YDR150W, strain NUM1, active compounds read low
[3] = locus YGR078C, strain PAC10, active compounds read low
[4] = locus YJR075W, strain HOC1, active compounds read low
[5] = locus YMR263W, strain SAP30, active compounds read low
[6] = locus YNL153C, strain GIM3, active compounds read low
[7] = locus YAL040C, strain CLN3, active compounds read low
[8] = locus YCL061C, strain MRC1 (second series), active compounds read low
[9] = locus YDR363W, strain ESC2, active compounds read low
[10] = locus YER002W, strain NOP16, active compounds read low
[11] = locus YNL175C, strain NOP13, active compounds read low
[12] = locus YNL197C, strain WHI3, active compounds read low
[13] = locus YNL224C, strain SQS1, active compounds read low
[14] = locus YOR083W, strain WHI5 (second series), active compounds read low

Measured: normalized growth

Cc1ccc(N=Cc2cccs2)cc1Cl
inactive: [1] 1.01 | locus YBR229C, strain ROT2, active compounds read low 0.998 | locus YCL061C, strain MRC1, active compounds read low 1.03 | locus YDL101C, strain DUN1, active compounds read low 1 | [2] 0.982 | locus YEL061C, strain CIN8, active compounds read low 1 | [3] 1 | locus YHR030C, strain SLT2, active compounds read low 1.04 | locus YHR087W, strain rtc3, active compounds read low 0.999 | locus YJR043C, strain POL32, active compounds read low 1.02 | [4] 1.01 | locus YKL190W, strain CNB1, active compounds read low 0.998 | locus YLR039C, strain RIC1, active compounds read low 0.991 | locus YLR058C, strain SHM2 (second series), active compounds read low 1.01 | locus YLR085C, strain ARP6, active compounds read low 1.05 | locus YLR262C, strain YPT6, active compounds read low 1 | locus YML094W, strain GIM5, active compounds read low 1 | locus YMR219W, strain ESC1, active compounds read low 0.998 | [5] 1 | locus YNL128W, strain TEP1, active compounds read low 1 | [6] 1 | locus YNL298W, strain CLA4 (second series), active compounds read low 1.04 | locus YNL322C, strain KRE1, active compounds read low 1.01 | locus YNR030W, strain Alg12, active compounds read low 1.02 | locus YOL006C, strain TOP1, active compounds read low 1.06 | locus YPL055C, strain LGE1, active compounds read low 1 | locus YPL241C, strain CIN2, active compounds read low 1.05 | locus YPR135W, strain CTF4, active compounds read low 1.01

O=C(O)CC1CCCc2ccccc2C1O (stereo not drawn)
inactive: [1] 1.01 | [7] 1.09 | [8] 0.999 | [9] 1.02 | [10] 1.01 | [5] 0.997 | [6] 1 | [11] 1.01 | [12] 1.01 | [13] 1.01 | [14] 1.02

CC(=O)[C@@]1(O)CC[C@H]2[C@@H]3CCC4=CC(=O)CC[C@]4(C)[C@H]3CC[C@@]21C
inactive: [1] 0.961 | [7] 0.947 | [8] 0.985 | [2] 1 | [9] 0.996 | [10] 0.967 | [3] 0.975 | locus YGR229C, strain SMI1, active compounds read low 1.01 | [4] 0.984 | locus YMR307W, strain GAS1, active compounds read low 0.979 | [11] 0.97 | [12] 0.966 | [13] 0.957 | [14] 1.03
